Measurements published in PubChem BioAssay AID651820 (National Center for Advancing Translational Sciences (NCATS), 2012).
“And” between values parts separate entries of the source, which are not always exact repeats. Identical values can stand only once. The whole screen tested about 340,000 compounds, of which about 12,000 (3.5%) were called active. About 18% were inconclusive and are not listed. What follows is part of a selection rich in actives, with near analogues and random picks from the rest. A call without a number means that no potency is given here. Values without a mark were called inactive. The call rests on the fitted dose curve; in most records, active means well fitted inhibition curve with a large enough effect; inconclusive means small, poorly fitted or top-dose-only effect, or another doubt; inactive means no such curve, though single readings can be large or run the other way.

Assay: qHTS Assay for Inhibitors of Hepatitis C Virus (HCV)
Settings: Huh7.5.1 HCVcc-Cre infection, luciferase reporter, 44 h; series mostly up to 41.8 µM
In short: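 Infectious HCVcc-Cre (~0.5 moi) was added to cells just after compound, with cells seeded 4 h earlier at 1,000 per well. Luciferase activity after 44 h culture reported infection; substrate was incubated 15 min at room temperature before reading.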
Potency means the concentration at half of the fitted maximal effect.

SMILES | Potency | activity change, negative = inhibition
CC(=O)Oc1ccc(OC(C)=O)c2c1C1C=CC2CC1 | inactive | –
Cc1ccc(OCc2cc(C(=O)N(C)CCc3ccccc3)no2)cc1C | inactive | –
Cc1cc(Nc2ccccc2)n(C(=O)c2ccc(N)cc2)n1 | 12.6 µM (active) | –
Cc1ccc(S(=O)(=O)N2[C@@H](c3ccc(Br)cc3)C(C(=O)O)=C[C@H]2CC2CCCC2)cc1 | inactive | –
Cn1cc(C2OC(=O)c3ccccc32)c2ccccc21 (stereo not drawn) | inactive | –
COc1ccccc1NC(=O)CSc1nnc(Cc2cccn2C)n1-c1ccc(F)cc1 | inactive | –
O=C(NCc1ccccc1Cl)C1CCN(S(=O)(=O)N2CCOCC2)CC1 | inactive | –
CCOC(=O)c1ccccc1NC(=O)COC(=O)C(Cc1c[nH]c2ccccc12)NC(C)=O (stereo not drawn) | inactive | –
Cc1ccn(-c2cccc(-n3ccc(C)n3)n2)n1 | inactive | –
CC(C)(C)c1ccc(OC2=CS(=O)(=O)c3ccccc32)cc1 | inactive | –
Cc1ccc(Nc2nc(CSc3nnc(-c4ccncc4)n3-c3ccccc3C)cs2)cc1 | 10 µM (active) | –
CCc1ccccc1OCC(=O)Nc1ccc(C)c(S(=O)(=O)N2CCCCCC2)c1 | 3.55 µM (active) | –
CC(C(=O)Nc1ccc(S(=O)(=O)N2CCCC2)cc1)N(C)Cc1ccc(F)cc1 (stereo not drawn) | inactive | –
CC1(C)C=Cc2c(ccc3c2OC[C@@H](c2ccc(O)cc2O)C3)O1 | inactive | –
O=C(O)c1ccccc1N=N/C(=N/Nc1cc(S(=O)(=O)O)ccc1O)c1ccccc1 | inactive | –
Cc1ccc(C)c(NC(=O)COC(=O)Cn2c(C)csc2=O)c1 | inactive | –
CCOC(=O)C1(Cc2cccc(OC)c2)CCN(Cc2csc(C(C)=O)c2)CC1 | 22.4 µM (active) | –
Cc1cc(C(=O)Nc2ccc(C)c(S(=O)(=O)N3CCOCC3)c2)c2ccccc2n1 | 11.2 µM (active) | –
CC(C)C[C@H]1CN([C@@H](CC(C)C)CN2CCC[C@@H]2CN2C(=O)C(=O)NC[C@@H]2Cc2ccccc2)C(=O)C(=O)N1CCc1ccccc1 | inactive | –
CC(=O)N1c2ccc(S(=O)(=O)N3CCC(C(=O)NC4CCCCC4C)CC3)cc2CC1C (stereo not drawn) | inactive | –
O=C(O)c1ccc(S(=O)(=O)N2CCC(Cc3ccccc3)CC2)cc1 | inactive | –
Cc1c(Cl)c([N+](=O)[O-])nn1CCCC(=O)Nc1cc(Cl)ccc1Cl | inactive | –
CC(C)c1ccc2c(c1)c(SC(C)(C)C)c(CC(C)(C)C(=O)O)n2Cc1ccc(Cl)cc1 | 10 µM (active) | –
CC1(C)NC(=O)N(CC(=O)N2CCN(S(=O)(=O)c3ccccc3F)CC2)C1=O | inactive | –
Cc1ccc(NC(=O)C(C)OC(=O)Cc2c[nH]c3ccccc23)cc1S(=O)(=O)N1CCOCC1 (stereo not drawn) | inactive | –

SMILES | Potency | activity change, negative = inhibition
O=S(=O)([N-]c1nc2ccccc2nc1-[n+]1ccc(Cc2ccccc2)cc1)c1ccc(Br)s1 | 3.55 µM (active) | –
CCCOc1ccccc1C1CC(=O)Nc2cc3c(cc21)OCO3 (stereo not drawn) | 2.24 µM (active) and 3.55 µM (active) | –
Cc1ccc(C(=O)N/C(=C/c2ccc(-c3cccc([N+](=O)[O-])c3)o2)C(=O)NCCCN(C)C)cc1 | 11.2 µM (active) | –
Nc1ccc(Oc2ccc(Cl)cc2)cc1 | 7.94 µM (active) | –
CC(=O)Nc1ccc(NC(=O)COc2ncnc3ccccc23)cc1 | inactive | –
Cc1ccc(C2CCN(C(=S)Nc3cccc(Cl)c3)C2)cc1 (stereo not drawn) | 12.6 µM (active) | –
CCC1([N+](=O)[O-])COC(c2ccc(C(C)C)cc2)OC1 (stereo not drawn) | inactive | –
CCOc1cc2[nH]c(=S)n(Cc3ccc(C(=O)N4CCN(C)CC4)cc3)c(=O)c2cc1OCC | 12.6 µM (active) | –
COc1cccc(CN(C)CC(=O)Nc2ccccc2C(=O)Nc2ccccc2)c1 | inactive | –
CCC(C)(C)n1nnnc1C(c1cccs1)N1CCN(c2nc3ccccc3s2)CC1 (stereo not drawn) | 10 µM (active) | –
CC(C)Cn1c(N)c(C(=O)COC(=O)C2CCCN2C(=O)c2cccs2)c(=O)n(C)c1=O (stereo not drawn) | inactive | –
CCOC(=O)C1CCN(CC(=O)Nc2ccc(OC)c(S(=O)(=O)N3CCCCC3)c2)CC1 | inactive | –
O=C1c2ccccc2C(=O)N1CCC#Cc1ccc2cc(C3(O)CCCCC3)oc(=O)c2c1 | inactive | –
CC(Sc1nncn1C)C(=O)NCCC1=CCCCC1 (stereo not drawn) | inactive | –
Cc1ccc(C)c(NC(=O)COC(=O)c2nn(C)c(=O)c3ccccc23)c1 | inactive | –
CCCn1c(C)cc(-c2csc(NC(=O)CCc3nc4ccccc4c(=O)[nH]3)n2)c1C | – | -6.01% [at 8.37 µM]
COc1cc2ccccc2cc1C(=O)N1CCOCC1 | inactive | –
COc1cccc(CSc2nc3nc(C)cc(C)n3n2)c1 | inactive | –
C[C@@H]1CN([C@@H](C)CO)C(=O)c2cc(NC(=O)C3CC3)ccc2O[C@H]1CN(C)C | inactive | –
Cc1ccc(Cn2c(C)c3cnn(CC(=O)NCCN4CCOCC4)c(=O)c3c2C)cc1 | inactive | –
CCCOc1ccc(Cc2c(O)nc(SC)[nH]c2=O)cc1C | inactive | –
CN(c1ccccc1)S(=O)(=O)c1cccc(C(=O)NNC(=O)c2ccncc2)c1 | – | -10.3% [at 8.37 µM]
CC(C)(C)c1ccc(S(=O)(=O)N2CCN(C(=O)c3ccc4c(c3)C(=O)N(Cc3ccncc3)C4=O)CC2)cc1 | inactive | –
N#Cc1c2c(c(-c3ccccc3)[nH]c1=O)CCCC2 | inactive | –
O=C(OCC(=O)N1CCCCCC1)c1ccc(Br)c(S(=O)(=O)N2CCOCC2)c1 | inactive | –

SMILES | Potency | activity change, negative = inhibition
COc1ccc(S(=O)(=O)N2CCOCC2)cc1NC(=O)COc1ccccc1 | inactive | –
C[C@H](NC(=O)c1[nH]cnc1C(=O)Nc1nccs1)c1ccccc1 | inactive | –
Cc1nnc(NC(=O)Nc2ccc(Cl)c(Cl)c2)s1 | 14.1 µM (active) | –
CCCNC(=O)c1ccc(Cl)c(Cl)c1 | inactive | –
CCn1c(=S)[nH]c2cc(S(=O)(=O)N3CCOCC3)ccc21 | inactive | –
CN(C)C(=O)N=NC(=O)N(C)C | inactive | –
CNC(=O)N1c2ccccc2C=Cc2ccccc21 | inactive | –
CCOc1ccc(S(=O)(=O)Nc2ccc(C(=O)NCCCN3CCCC3=O)cc2)cc1 | inactive | –
CC(C)c1cc(N=O)cc(C(C)C)c1O | inactive | –
CC(=O)N1c2ccc(S(=O)(=O)N3CCCC(C(=O)Nc4ccc(C)cc4C)C3)cc2CC1C (stereo not drawn) | inactive | –
C=CCCC(=O)Nc1nc(C)c(-c2csc(Nc3ccc(Cl)cc3)n2)s1 | 11.2 µM (active) | –
COc1ccc(NS(=O)(=O)c2cc(NC(=O)/C=C/c3cc(OC)c(OC)c(OC)c3)ccc2N2CCCCC2)cc1 | inactive | –
O=C(/C=C/c1ccccc1[N+](=O)[O-])NCC1CCCO1 (stereo not drawn) | inactive | –
O=C(COC(=O)c1cc(S(=O)(=O)N2CCOCC2)ccc1F)NC1CC1 | inactive | –
COCCOC(=O)C1=C(C)N=c2s/c(=C\c3cccs3)c(=O)n2C1c1cccs1 (stereo not drawn) | inactive | –
C=CCc1ccc(OCC(O)CN2CCN(Cc3ccccc3)CC2)c(OC)c1 (stereo not drawn) | inactive | –
C=CCNC(=O)/C(=C\c1cccc([N+](=O)[O-])c1)NC(=O)c1ccccc1 | inactive | –
NC(=O)c1ccsc1NC(=O)COC(=O)COc1ccc(C=O)cc1 | inactive | –
COc1ccc(S(=O)(=O)N2CCCCC2)cc1NC(=O)C1CC(=O)N(c2ccc3c(c2)OCCO3)C1 (stereo not drawn) | inactive | –
COc1ccc(-c2ccc3nnc(SCC(=O)Nc4ccc(NC(C)=O)cc4)n3n2)cc1 | inactive | –
CC(=O)NCCC(=O)Nc1nc(-c2ccc3c(c2)OCCO3)cs1 | inactive | –
Cc1cccc(NC(=O)Nc2ccc(OCc3ccccc3)cc2)n1 | inactive | –
Cc1ccc2nc(-c3ccncc3)cc(C(=O)Nc3ccc(OC(F)F)cc3)c2c1 | 8.91 µM (active) | –
O=C(NC1CCCCC1)c1cc([N+](=O)[O-])ccc1N1CCOCC1 | inactive | –
CCCc1cc(=O)[nH]c(SCC(=O)Nc2ccc(S(=O)(=O)N3CCCC3)cc2)n1 | inactive | –

SMILES | Potency | activity change, negative = inhibition
O=C(Nc1cccc(NC(=O)c2cccc(F)c2)c1)c1ccccc1 | inactive | –
CCOC(=O)CNC(=O)N1c2ccccc2Sc2ccccc21 | inactive | –
CC1=CC(=NNS(=O)(=O)c2ccc([N+](=O)[O-])cc2)CC(C)(C)C1 | inactive | –
COc1cccc2sc(N(CCCN(C)C)C(=O)CCS(=O)(=O)c3ccccc3)nc12 | inactive | –
CCN(CC)c1ccc(C(=O)N/N=C/c2ccc(N3CCOCC3)cc2)cc1 | inactive | –
CCCCN1C(N)=NC[C@@H]1Cc1ccccc1 | inactive | –
CCCS(=O)(=O)N1CCC(CCOc2ccccc2)(C(=O)OCC)CC1 | inactive | –
CCOc1ccc(NC(=O)Nc2cc(C)ccc2OC)cc1 | 11.2 µM (active) | –
CN(C)c1ccc(/C=C2\NC(=S)N(Cc3ccccc3)C2=O)cc1 | inactive | –
C/C(=N\NC(=O)Cc1ccc(Br)cc1)c1cccnc1 | inactive | –
COc1cccc(Oc2ccc(N)cc2)c1 | inactive | –
CC1(C)Cc2ccccc2-c2[nH]c(=S)[nH]c(=O)c21 | inactive | –
O=C(c1cccnc1)N(Cc1ccccc1)C(=O)c1cccnc1 | inactive | –
CCOc1cc(NC(=S)NCc2ccco2)c(OCC)cc1NC(=O)c1ccco1 | 2.82 µM (active) | –
Cc1ccc(-c2csc(NC(=O)c3cnccn3)n2)cc1C | inactive | –
Cc1nn(-c2ccccc2)nc1C(=O)OCC(=O)N1CCCCC1C (stereo not drawn) | inactive | –
CC(OC(=O)c1c(F)cccc1F)C(=O)NCCC1=CCCCC1 (stereo not drawn) | inactive | –
COc1cccc(CC(=NO)c2cccc(OC)c2)c1 | inactive | –
Cc1cc(-c2cccs2)nc(-n2cccc2)n1 | 5.01 µM (active) | –
O=C(Nc1ccc(NC(=O)c2ccccc2F)cc1)c1ccccc1F | inactive | –
CN1C(C(=O)NCc2ccco2)CC2Cn3c(nc4ccccc43)C21 (stereo not drawn) | inactive | –
CCc1ccc(C(=O)NNC(=O)C2CCN(c3ncnc4sc(C)c(C)c34)CC2)cc1 | 12.6 µM (active) | –
O=C(NCCCN1CCOCC1)c1ccc2c(c1)N(Cc1cccc(F)c1)C(=O)c1ccccc1S2 | inactive | –
